Tb PFK inh: qHTS Assay to Find Inhibitors of T. brucei phosphofructokinase; ATP-dependent 6-phosphofructokinase (Trypanosoma brucei brucei), O15648; T. brucei PFK, ADP-Glo luminescence; Potency, µM (doses to about 57.5 µM), for the others: at the top dose activity, negative = inhibition, usual class: inhibitors; 330,000 tested, 0.17% active; AID 485367, 2010;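 note: 0% = uninhibited 1x PFK enzyme wells and -100% = no-enzyme wells; nearly all actives have a fitted effect of over 60% in size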
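1.25 nM PFK with 0.5 mM F6P and 0.1 mM ATP in 0.1 M TEA pH 8.0, 5 mM MgCl2, incubated 45 min at room temperature; ADP measured by ADP-Glo luminescence; compounds titrated up to 57 uM.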
Rango release inh: qHTS Assay for Inhibitors of RanGTP induced Rango (Ran-regulated importin-beta cargo) - Importin beta complex dissociation. Snurportin-1 (Homo sapiens) + GTP-binding nuclear protein Ran (Homo sapiens) + Importin …. Biochemical FRET Rango-importin beta, RanGTP-induced dissociation. Potency, µM (series often up to 46.1 µM), without a hit: top-dose activity change, negative = inhibition. 340,000 tested, 0.071% active; calls by dose curve; note: % of control where 0% means no effect; nearly all actives have a fitted effect of over 45% in size
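FRET read at 45 min, room temperature: inhibitors block the CFP/YFP signal rise when RanGTP (0.6 uM Ran, 2 mM GTP, 0.2 uM RCC1) frees Rango (0.1 uM) from importin beta (0.25 uM). Pre-read after 5 min compound exposure flags interference.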
ELG1 repair inh: qHTS screen for small molecules that inhibit ELG1-dependent DNA repair in human embryonic kidney (HEK293T) cells expressing luciferase-tagged ELG1; HEK293T ELG1-luciferase reporter, luminescence, 16 h; DNA damage induced by 5-fluorouridine; 330,000 tested, 2.3% active; Potency, µM (doses to about 46.1 µM), for the others: top-dose activity change, negative = inhibition, most hits filed as inhibitors; note: % is set by controls: 0 for no effect and ±100 for the full control effect; nearly all actives have a fitted effect of over 55% in size
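Cells (2,000 per well) received 5-fluorouridine plus test compound or DMSO and were incubated 16 hr at 37 °C, 5% CO2. Luciferase activity was read by luminescence 30 min after ONE-Glo addition; signal suppression marked inhibition of damage-induced ELG1 function.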
Tb PGK inh: qHTS Assay to Find Inhibitors of Phosphoglycerate Kinase; Phosphoglycerate kinase, glycosomal (Trypanosoma brucei brucei), P07378; PGK/GAPDH coupled, Kinase-Glo luminescence, 60 min; Potency, µM (doses to about 57.5 µM), inactives show at the top dose activity change, negative = inhibition, actives largely listed as inhibitors; 380,000 tested, 0.043% active; note: % is set by controls: 0 for no effect and ±100 for the full control effect; nearly all actives have a fitted effect of over 60% in size
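Luminescent ATP detection (Kinase-Glo Plus) follows a 60-minute room-temperature incubation, with wells lacking PGK as controls. Buffer: 100 mM TEA (pH 7.6), 5 mM MgCl2, 0.01% Tween-20. Coupling enzyme GAPDH (100 nM final) supplies unstable 1,3-BPG in-well.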
PKM2 activator: qHTS Assay for Activators of Human Muscle isoform 2 Pyruvate Kinase; Pyruvate kinase PKM (Homo sapiens), P14618; purified PKM2, Kinase-Glo ATP luminescence, activation; response scale: 0% is enzyme alone, no compound; Potency, µM (series often up to 57.5 µM), for the others: top-dose activation, hits mostly activators; 260,000 tested, 0.34% active; AID 1631, 2009; note: % is set by controls: 0 for no effect and ±100 for the full control effect; nearly all actives have a fitted effect of over 55% in size
Target sequence (P14618 whole entry, looked up, canonical isoform): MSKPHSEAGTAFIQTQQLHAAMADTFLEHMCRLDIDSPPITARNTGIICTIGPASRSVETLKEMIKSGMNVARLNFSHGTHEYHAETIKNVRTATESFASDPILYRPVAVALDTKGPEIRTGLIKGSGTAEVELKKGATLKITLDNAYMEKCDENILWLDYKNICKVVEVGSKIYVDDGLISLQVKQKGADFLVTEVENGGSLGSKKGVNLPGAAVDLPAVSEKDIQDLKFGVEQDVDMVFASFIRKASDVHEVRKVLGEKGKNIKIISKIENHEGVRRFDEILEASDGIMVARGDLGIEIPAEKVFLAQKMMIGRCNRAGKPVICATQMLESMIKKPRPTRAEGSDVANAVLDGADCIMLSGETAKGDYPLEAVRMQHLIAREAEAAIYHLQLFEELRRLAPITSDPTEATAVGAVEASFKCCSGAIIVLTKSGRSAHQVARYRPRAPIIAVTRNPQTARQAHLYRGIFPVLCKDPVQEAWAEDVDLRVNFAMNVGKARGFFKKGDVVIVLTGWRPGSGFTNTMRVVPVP
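hPK-M2, >95% pure; 0.1 mM ADP / 0.5 mM PEP final; imidazole pH7.2 buffer w/ 7 mM MgCl2, 50 mM KCl; 1 h RT; Kinase-Glo lum. Intermediate enzyme activity for dual inhibitor/activator qHTS.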
Rango-impB inh: qHTS Assay for Inhibitors of Rango (Ran-regulated importin-beta cargo) - Importin beta complex formation. Rango CFP/YFP FRET sensor + importin beta, 45 min. Importin subunit beta-1 (Homo sapiens), Q14974. Potency, µM (top dose mostly 92.2 µM), for the others: at the highest dose inhibition of complex formation. 340,000 tested, 0.031% active. AID 540263, 2011; calls by dose curve;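 note: 0% = DMSO wells and 100% = buffer wells lacking importin beta; nearly all actives have a fitted effect of over 15% in size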
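FRET biosensor (snurportin 1 IBB flanked by EYFP and cerulean), 50 nM, with compound 5 min, then 0.125 microM importin beta in PBS, 1 mM DTT, 0.02% Tween-20, 0.1% BSA. CFP/YFP ratio read after 45 min at room temperature; pre-read flags interference.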
The depositor's hits bear a star; i = inactive; ? = inconclusive; · = no result given. Shown are actives, neighbours in structure and some others; about 2.4% of the full set was active somewhere. Unless noted, calls come from the whole dose curve; as a rule, active = well fitted curve in the direction sought with a large enough effect; inconclusive = small, poorly fitted or top-dose-only effect, or another doubt; inactive = no such curve, though single readings can be large; an effect the other way counts as inactive or inconclusive. Potency is the fitted concentration of half-maximal effect.

SMILES	Tb PFK inh	Rango release inh	ELG1 repair inh	Tb PGK inh	PKM2 activator	Rango-impB inh
CC(=O)c1sc(NC(=O)c2ccc(Cn3cc(Br)cn3)o2)nc1C	0.0%	15.8%	4.9%	-8.3%	11.2µM*	-1.2%
OC1CCN(c2c3c(nc4cc(-c5ccc(Cl)cc5)nn24)CCC3)CC1	-8.8%	7.6%	18.4µM*	4.2%	-5.4%	-0.2%
COc1ccc(CCNC(=O)c2ccc3nc(N4CCOCC4)sc3c2)cc1OC	2.3%	20.1%	?	-0.9%	0.4%	-3.7%
CCOC(=O)N1CCN(S(=O)(=O)c2ccc(C)cc2)C1c1ccccc1 (stereo not given)	-3.5%	-12.4%	25.9µM*	4.4%	-1.8%	-2.9%
Oc1ccc(CNc2cccc(C(F)(F)F)c2)c2cccnc12	-4.0%	·	·	·	·	·
COc1ccc(-c2cn[nH]c2-c2ccc(OC)cc2O)cc1	-6.8%	0.7%	10.3µM*	-7.2%	·	-1.6%
O=C(C[C@H]1C/C=C\CC[C@H](Cc2ccc(F)cc2)C(=O)O[C@@H](c2ccccc2)CNC1=O)N[C@H](CO)Cc1ccccc1	0.1%	-12.0%	20.6µM*	-0.8%	·	?
COc1ccc(-c2c(C(C)=O)c(C)nc3sc4c(c23)NC(c2ccccc2)NC4=O)cc1 (stereo not given)	0.8%	-8.8%	-29.8%	-4.3%	-0.3%	-0.2%
Cc1nc(N2CCN(c3ccccn3)CC2)c2c(C)c(C(=O)N3CCN(c4ccc(F)cc4)CC3)sc2n1	-9.7%	9.1%	23.1µM*	i	·	?
COc1ccc(NC(=O)C2CCCN(S(=O)(=O)c3cccc4nonc34)C2)c(OC)c1 (stereo not given)	0.1%	-10.6%	-11.5%	-9.1%	-0.5%	0.4%
CCCCNC(=O)N1CCN(c2ccnc3cc(Cl)ccc23)CC1	0.5%	2.0%	20.6µM*	-12.5%	·	-0.7%
COc1cc2c(cc1OC)C1=C(C#N)CN(C3CCCCC3)CN1CC2	0.2%	-17.9%	?	-0.8%	10.3%	?
O=S(=O)(Nc1cc(Sc2cccc3cccnc23)c(O)c2ccccc12)c1ccccc1	-8.3%	·	9.2µM*	·	?	·
C[C@]12c3[nH]c4ccccc4c3CCN1C(=O)C(CC(=O)NCCN1CCOCC1)C[C@@H]2C(=O)N1CCCCC1 (stereo not given in full)	4.7%	-6.9%	9.9%	-6.2%	·	-1.8%
CC(=O)Nc1cccc(NC(=O)c2cc(-c3cccnc3)nc3ccc(Cl)cc23)c1	1.1%	17.3%	20.6µM*	-9.1%	-2.6%	-3.5%
COc1cc2c(cc1OC)CN(c1nc(CN3CCCC3)nc3sc(C)c(C)c13)CC2	-6.2%	-3.5%	?	-8.9%	-9.5%	-2.2%
CN(C)CCNc1oc(COc2ccc(Cl)cc2Cl)nc1C#N	-0.2%	16.4µM*	-6.2%	-5.3%	2.8%	?
COc1ccc(OC)c(CCNC(=O)c2cc3cccc4c3n2CC(C)S4)c1 (stereo not given)	·	·	·	6.0%	·	·
CCc1ccc(OCC(=O)Nc2ccc(-c3nc4ncccc4o3)cc2)cc1	·	·	·	-5.2%	·	·
O=C(N/N=C/C1C(c2ccccc2)C1(Cl)Cl)c1cccc(Br)c1 (stereo not given)	-4.0%	6.9%	?	12.0%	-9.7%	0.7%
COc1ccc(OC)c(Nc2c3c(nc4ccccc24)CCC3)c1	-16.6%	-4.7%	?	-3.6%	·	1.7%
CCC12CN3CC(CC)(CN(C1)C3c1ccc([N+](=O)[O-])o1)C2=O (stereo not given)	-3.6%	0.4%	3.8%	-0.2%	-26.7%	-4.0%
CCOC(=O)C1=C(C)NC(C)=C(C(=O)OCC)C1c1cccc([N+](=O)[O-])c1	·	·	·	-6.7%	·	·
O=C(/C=C/c1ccc(Cl)cc1Cl)N1CCN(c2ccc([N+](=O)[O-])c(N3CCOCC3)c2)CC1	-1.6%	-3.9%	0.2%	-6.2%	-1.7%	4.4%
CS(=O)(=O)Oc1ccc2c(c1)O/C(=C\C=C\c1ccccc1)C2=O	2.6%	?	3.0%	i	4.2%	?
SMILES	Tb PFK inh	Rango release inh	ELG1 repair inh	Tb PGK inh	PKM2 activator	Rango-impB inh
CCOc1ccc2[nH]c3c(N4CCc5ccccc5C4)ncnc3c2c1	-3.6%	1.9%	18.3µM*	1.9%	5.3%	-1.5%
Cn1nccc1C(=O)Nc1ccc(OC(=O)c2ccnn2C)cc1	2.6%	10.7%	23.1µM*	·	-4.3%	-1.9%
Cc1ccc(OCc2nnc(SCc3nc4ccccc4[nH]3)n2Cc2ccco2)cc1	2.9%	0.2%	9.2µM*	0.6%	2.4%	-0.3%
COc1ccc(C(CNC(=O)c2ccc(-c3nc4ccccc4s3)o2)N2CCCC2)cc1 (stereo not given)	4.2%	0.4%	?	-4.5%	·	-2.0%
CCOC(=O)c1cnc2ccc(OCC)cc2c1N1CCN(C)CC1	8.5%	1.7%	-0.1%	-3.7%	1.7%	5.1%
Cc1c(C=O)c2ccccc2n1CCOc1ccccc1F	-2.7%	-8.2%	-1.4%	-0.8%	-3.3%	-0.1%
Cc1nc2ccc(S(=O)(=O)N(CC(=O)Nc3cccc(F)c3)Cc3ccccc3)cc2s1	·	·	·	-1.3%	·	·
O=C(OCC(=O)N1CCN(C(=O)c2ccco2)CC1)c1cc(-c2ccc(F)cc2)nc2ccccc12	-7.0%	-4.4%	23.1µM*	·	28.5%	2.0%
CCOC(=O)c1[nH]c2ccc(OC)cc2c1NC(=S)N1CCN(c2cccc(C)c2C)CC1	-5.9%	-10.7%	13µM*	-5.5%	-10.6%	-0.9%

Screening results: PubChem, National Center for Advancing Translational Sciences (NCATS)
